Records with an inconclusive call do not appear. Calls of active or inactive are those of the source. Calls come from the whole dose curve; as a rule, active = well fitted cell-killing curve with a large enough effect; inconclusive = small, poorly fitted or top-dose-only effect, or effect the other way; inactive = no such curve, though single readings can be large or run the other way.
Columns and labels:
[1] = Quantitative High-Throughput drug screen in 47 multiple myeloma cell lines against the NCATS MIPE library collection: OCIMY7_PLB cell viability assay (AID 1918987); conditions: OCI-MY7 myeloma viability, CellTiter-Glo ATP, 48 h; viability (% of DMSO): at 45.8 µM (top of the series); note: nearly all actives have a fitted effect of over 65% in size
Summary of the method: (§1)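 qHTS format: cells plated (500/well), pin-dosed with MIPE 4.0 compounds, kept 48 h at 37 °C. Readout was CellTiter-Glo luminescence, median RLU.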

[2] = Quantitative High-Throughput drug screen in 47 multiple myeloma cell lines against the NCATS MIPE library collection: OCIMY5_PLB cell viability assay (AID 1918988); note: nearly all actives have a fitted effect of over 65% in size
Summary of the method: as §1

[3] = Quantitative High-Throughput drug screen in 47 multiple myeloma cell lines against the NCATS MIPE library collection: OPM1_PLB cell viability assay (AID 1918989); note: nearly all actives have a fitted effect of over 40% in size
Summary of the method: as §1

[4] = Quantitative High-Throughput drug screen in 47 multiple myeloma cell lines against the NCATS MIPE library collection: SKMM1_PLB cell viability assay (AID 1919863); conditions: SKMM1 myeloma viability, CellTiter-Glo ATP, 48 h; viability: hits give low values; note: nearly all actives have a fitted effect of over 35% in size
Summary of the method: as §1

[5] = Quantitative High-Throughput drug screen in 47 multiple myeloma cell lines against the NCATS MIPE library collection: U266_ATCC cell viability assay (AID 1919864); note: nearly all actives have a fitted effect of over 35% in size
Summary of the method: as §1

[6] = Quantitative High-Throughput drug screen in 47 multiple myeloma cell lines against the NCATS MIPE library collection: XG6_PLB cell viability assay (AID 1919865); note: nearly all actives have a fitted effect of over 40% in size
Summary of the method: as §1

[7] = Quantitative High-Throughput drug screen in 47 multiple myeloma cell lines against the NCATS MIPE library collection: XG1_PLB cell viability assay (AID 1919866); note: nearly all actives have a fitted effect of over 35% in size
Summary of the method: as §1

[8] = Quantitative High-Throughput drug screen in 47 multiple myeloma cell lines against the NCATS MIPE library collection: VP6_DJ cell viability assay (AID 1919867); note: nearly all actives have a fitted effect of over 40% in size
Summary of the method: as §1

[9] = Quantitative High-Throughput drug screen in 47 multiple myeloma cell lines against the NCATS MIPE library collection: PE2_PLB cell viability assay (AID 1919869); note: nearly all actives have a fitted effect of over 35% in size
Summary of the method: as §1

[10] = Quantitative High-Throughput drug screen in 47 multiple myeloma cell lines against the NCATS MIPE library collection: UTMC2_PLB cell viability assay (AID 1919868); conditions: CellTiter-Glo ATP luminescence, 48 h; viability (% of DMSO control): at 45.8 µM (top of the series); note: nearly all actives have a fitted effect of over 55% in size
Summary of the method: as §1

Measured: Potency
Potency is the fitted concentration of half-maximal effect.

NC(=O)N1CCC(CC(=O)N2CCC([C@H]3c4ncc(Br)cc4CCc4cc(Cl)cc(Br)c43)CC2)CC1
active: [1] 743 nM | [2] 9350 nM | [3] 23500 nM | [4] 18700 nM | [5] 18700 nM | [6] 16600 nM | [7] 5260 nM | [8] 13200 nM | [9] 14800 nM

Oc1ccc(-c2ccc(-c3cc(Nc4cccc(CNC5CC5)c4)n[nH]3)cc2)c(O)c1
active: [1] 4690 nM | [2] 1480 nM | [3] 1050 nM | [4] 5260 nM | [5] 5260 nM | [6] 418 nM | [7] 526 nM | [8] 743 nM | [10] 1320 nM | [9] 1320 nM

CCc1ccc(C(=O)Nc2cc(CN3CCN(C)CC3)cc(C(F)(F)F)c2)cc1C#Cc1cnc2ccnn2c1
active: [1] 1870 nM | [2] 1870 nM | [3] 7430 nM | [4] 16600 nM | [5] 18700 nM | [6] 4180 nM | [7] 4690 nM | [8] 9350 nM | [10] 11800 nM | [9] 4690 nM

C#C[C@]1(O)CC[C@@H]2[C@@H]3CCc4cc(O)ccc4[C@H]3CC[C@@]21C
active: [1] 3720 nM | [2] 7430 nM | [3] 23500 nM | [4] 14800 nM | [5] 14800 nM | [6] 4180 nM | [7] 3320 nM | [8] 3320 nM | [9] 16600 nM

C=C1C(=O)O[C@H]2[C@@H]1CCC(C)=CCC[C@@]1(C)O[C@@H]21
active: [1] 526 nM | [2] 4180 nM | [3] 4690 nM | [4] 16600 nM | [5] 6620 nM | [6] 5900 nM | [7] 2640 nM | [8] 4180 nM | [10] 4690 nM | [9] 3320 nM

O=C(C=Cc1ccc(CN(CCO)CCc2c[nH]c3ccccc23)cc1)NO
active: [1] 83.3 nM | [2] 66.2 nM | [3] 66.2 nM | [4] 187 nM | [5] 264 nM | [6] 235 nM | [7] 166 nM | [8] 59 nM | [9] 166 nM

Oc1ccc([C@@H]2Oc3ccc(O)cc3[C@@H]3CCC[C@@H]32)cc1
active: [1] 1180 nM | [2] 14800 nM | [3] 16600 nM | [4] 10500 nM

C=CC(=O)Nc1cccc(Nc2nc(NC3CCC(N(C)C)CC3)nc3c2ncn3C(C)C)c1 (stereo unspecified)
active: [1] 74.3 nM | [2] 52.6 nM | [3] 469 nM | [4] 935 nM | [5] 296 nM | [6] 16.6 nM | [7] 105 nM | [8] 235 nM | [10] 132 nM | [9] 209 nM

CCOC(=O)N1CCN([N+]([O-])=NOc2ccc([N+](=O)[O-])cc2[N+](=O)[O-])CC1
active: [1] 526 nM | [2] 1320 nM | [3] 1180 nM | [4] 6620 nM | [5] 2640 nM | [6] 2640 nM | [7] 418 nM | [8] 2350 nM | [10] 526 nM | [9] 1480 nM

CN(C)c1ccc(C(=O)NCCCCCCC(=O)NO)cc1
active: [1] 590 nM | [2] 469 nM | [3] 296 nM | [4] 1480 nM | [5] 1180 nM | [6] 1870 nM | [7] 1180 nM | [8] 148 nM | [10] 332 nM | [9] 2350 nM

COc1ccc(C[C@@H](C)[C@@H](C)Cc2ccc(OC)c(OC)c2)cc1OC
active: [1] 296 nM | [2] 469 nM | [3] 264 nM | [4] 372 nM | [5] 935 nM | [6] 264 nM | [7] 187 nM | [8] 833 nM | [10] 209 nM | [9] 332 nM

CC(=O)SCC(Cc1ccccc1)C(=O)NCC(=O)OCc1ccccc1 (stereo unspecified)
active: [1] 3720 nM | [2] 2640 nM | [3] 5260 nM | [4] 10500 nM | [5] 1320 nM | [6] 1050 nM | [7] 2960 nM | [8] 5900 nM | [10] 1320 nM | [9] 935 nM

Nc1ccc(C(=O)Nc2cccc(-c3nc(N4CCOCC4)c4oc5ncccc5c4n3)c2)cn1
active: [1] 3320 nM | [2] 5900 nM | [3] 1480 nM | [4] 23500 nM | [5] 20900 nM | [6] 2960 nM | [7] 5900 nM | [8] 4180 nM | [10] 3320 nM | [9] 2090 nM

COC1=C2C[C@@H](C)C[C@H](OC)[C@@H](O)[C@@H](C)C=C(C)[C@H](OC(N)=O)[C@@H](OC)C=CC=C(C)C(=O)NC(=CC1=O)C2=O
active: [1] 74.3 nM | [2] 37.2 nM | [3] 418 nM | [4] 2090 nM | [5] 132 nM | [6] 332 nM | [7] 209 nM | [8] 132 nM | [10] 209 nM | [9] 296 nM

From PubChem BioAssay (NCATS)
